From PubChem BioAssay (NCATS)
Records with an inconclusive call do not appear. Active and inactive are the calls of the source. Calls come from the whole dose curve; as a rule, active = well fitted curve in the direction sought with a large enough effect; inconclusive = small, poorly fitted or top-dose-only effect, or another doubt; inactive = no such curve, though single readings can be large; an effect the other way counts as inactive or inconclusive.

How the values were obtained:
[1] = molecular target: Aldehyde dehydrogenase, mitochondrial (Homo sapiens) (UniProt P05091); test: qHTS for Inhibitors of the Aldehyde Dehydrogenase Family (ALDH2) Primary screen (AID 2061308);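 note: plate controls were vehicle for no effect and reference inhibitor for full effect; nearly all actives have a fitted effect of over 55% in size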
[2] = molecular target: Retinaldehyde dehydrogenase 3 (Homo sapiens) (UniProt P47895); test: qHTS for Inhibitors of the Aldehyde Dehydrogenase Family (ALDH1A3) Primary screen (AID 2061315);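 note: plate controls were DMSO vehicle for no effect and reference inhibitor for full effect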
[3] = BET inhibitor-based combinations targeting novel dependencies in MECOM-rearranged (r) AML: SET-2 cell line (AID 2202231); conditions: SET-2 AML cells viability, CellTiter-Glo luminescence, 48 h; viability: hits give low values, concentration not given here; note: nearly all actives have a fitted effect of over 35% in size; note: potency is the fitted concentration of half-maximal effect;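 for viability: plate controls were DMSO treated cells for no effect and wells without cells for full effect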
Summary of the method: (§1)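 Cells were plated at 500 per well and exposed to an 11-point dose series of each drug for 48 hr. Viability was measured by CellTiter-Glo luminescence, normalized to DMSO and empty-well controls, and summarized as AUC and per-cell-line Z-AUC.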

[4] = BET inhibitor-based combinations targeting novel dependencies in MECOM-rearranged (r) AML: OCI-AML3 cell line (AID 2202232); conditions: Potency: OCI-AML3 viability; note: nearly all actives have a fitted effect of over 35% in size; note: potency is the fitted concentration of half-maximal effect
Summary of the method: as §1

[5] = BET inhibitor-based combinations targeting novel dependencies in MECOM-rearranged (r) AML: MV-4-11 cell line (AID 2202233); note: potency is the fitted concentration of half-maximal effect; nearly all actives have a fitted effect of over 45% in size
Summary of the method: (§2)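 Activity is given as area under the curve and as Z-AUC, mean-centred within each cell line. It comes from 11-point dose curves normalized to DMSO and empty wells. CellTiter-Glo luminescence was read after 48 hr drug exposure of 500 cells/well.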

[6] = BET inhibitor-based combinations targeting novel dependencies in MECOM-rearranged (r) AML: HNT-34 cell line (AID 2202234); note: nearly all actives have a fitted effect of over 35% in size; note: potency is the fitted concentration of half-maximal effect
Summary of the method: as §2

[7] = molecular target: Aldehyde dehydrogenase 1A1 (Homo sapiens) (UniProt P00352); test: qHTS for Inhibitors of the Aldehyde Dehydrogenase Family (ALDH1A1) Confirmatory screens (AID 2061316); note: potency is the fitted concentration of half-maximal effect; nearly all actives have a fitted effect of over 65% in size
[8] = BET inhibitor-based combinations targeting novel dependencies in MECOM-rearranged (r) AML: UCSD-AML1 cell line (AID 2202235); note: nearly all actives have a fitted effect of over 40% in size; note: potency is the fitted concentration of half-maximal effect
Summary of the method: as §2

[9] = BET inhibitor-based combinations targeting novel dependencies in MECOM-rearranged (r) AML: AML-191 cell line (AID 2202236; note: nearly all actives have a fitted effect of over 35% in size; note: potency is the fitted concentration of half-maximal effect)
Summary of the method: as §1

[10] = BET inhibitor-based combinations targeting novel dependencies in MECOM-rearranged (r) AML: AML-194 cell line (AID 2202237; note: nearly all actives have a fitted effect of over 40% in size; note: potency is the fitted concentration of half-maximal effect)
Summary of the method: as §1

O=C(O)C1(Cc2cccc(Nc3nccs3)n2)CCC(Oc2cccc(Cl)c2F)CC1 (centres undefined)
inactive: Potency [1] | Potency [2]
active: Potency [3] 1.66 µM | Potency [4] 0.662 µM | Potency [5] 1.32 µM | Potency [6] 0.468 µM

Cc1ccc(N[S+](=O)([O-])c2cc3c(cc2NC2CC2)NC(=O)CC3)cc1C
inactive: Potency [1] | Potency [2]
active: Potency [7] 28.3 µM

Cc1ccc(CNc2ncnc3ccc(-c4sc(C)nc4C)cc23)o1
active: Potency [7] 15.9 µM
inactive: Potency [1] | Potency [2]

Cc1onc(-c2ccc(F)cc2)c1COc1ccc(C(=O)N2CCS(=O)(=O)CC2)cn1
inactive: Potency [1] | Potency [2] | viability [3] 112% | Potency [4] | Potency [6] | Potency [8] | Potency [9] | Potency [10]

C=CC(=O)Nc1ccc2ncnc(Nc3ccc(OCc4cccc(F)c4)c(Cl)c3)c2c1
active: Potency [3] 10.5 µM | Potency [4] 5.9 µM | Potency [5] 6.61 µM | Potency [6] 6.61 µM | Potency [8] 7.42 µM | Potency [9] 7.42 µM | Potency [10] 8.33 µM
inactive: Potency [1] | Potency [2]

C[C@@H]1COCCN1c1cc(C2(S(C)(=N)=O)CC2)nc(-c2ccnc3[nH]ccc23)n1 (some centres undefined)
active: Potency [3] 2.63 µM | Potency [4] 1.86 µM | Potency [5] 2.35 µM | Potency [6] 4.68 µM | Potency [9] 2.63 µM
inactive: Potency [1] | Potency [2]

Nc1[nH]nc2nnc(-c3c(-c4ccccc4)nn4ccccc34)cc12
inactive: Potency [1] | Potency [2] | viability [3] 111% | Potency [8] | Potency [10]
active: Potency [4] 14.8 µM | Potency [5] 10.5 µM | Potency [9] 18.6 µM

COCCNCCCn1c(C(=O)CF)c(-c2ccc(C)cc2)c2c(N)ncnc21
active: Potency [4] 0.059 µM | Potency [5] 3.32 µM
inactive: Potency [1] | Potency [2] | viability [3] 101% | Potency [10]

COc1cc2ncnc(Nc3cccc(Cl)c3F)c2cc1OC(=O)N1CCN(C)C[C@H]1C
active: Potency [4] 13.2 µM | Potency [5] 13.2 µM | Potency [6] 16.6 µM
inactive: Potency [1] | Potency [2] | viability [3] 103% | Potency [8] | Potency [9] | Potency [10]

O=C1Nc2ccccc2/C1=C/c1cc(Cl)c(O)c(Cl)c1
inactive: Potency [1] | Potency [2]
active: Potency [7] 17.9 µM

Cc1cc(C)nc(NC(=S)N2CCN(c3cc(Cl)cc(Cl)n3)CC2)c1
inactive: Potency [1] | Potency [2]
active: Potency [7] 3.57 µM

CCCCNc1ncc2c(-c3ccc(F)cc3)nn(CC3CCC(N)CC3)c2n1 (centres undefined)
inactive: Potency [1] | Potency [2]
active: Potency [3] 14.4 µM | Potency [4] 9.1 µM | Potency [5] 0.129 µM | Potency [6] 4.56 µM | Potency [8] 6.45 µM | Potency [9] 5.74 µM | Potency [10] 5.74 µM
